Our source for the inhibition values is PubChem BioAssay AID1662 (Broad Institute, 2009).

Where “and” joins values, the source holds several entries; their conditions need not be identical. Equal values may be shown once. Out of some 300,000 compounds screened, about 4,000 (1.3%) were called active.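 The calls were made as follows: active = mean replicate score, as percent of positive control median, at least 50; inconclusive = mean below 50 but one replicate at or above 50; inactive = mean and every replicate below 50.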 The sample as a whole holds a higher share of actives than the screen did.

A short description of the test: S. pyogenes SKKanGAS growth inhibitors in kanamycin, primary screen, streptokinase expression inhibitor project, SKKanGAS strain, BacTiter-Glo luminescence (AID 1662).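 Also: strain carries kanamycin resistance gene driven by streptokinase promoter and grows in 40 µg/ml kanamycin; loss of luminescence reflects streptokinase promoter inhibition or plain growth inhibition; 0% = median of DMSO wells and 100% = positive control at its reference dose.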 The conditions noted are these: 6 h, at 7.5 µM, hits give high values.
Turning to `CCOC(=O)C1(Cc2ccccc2C)CCCN(C(=O)CN2C(=O)CSC2=O)C1` (stereo not drawn), the inhibition is 5.85% (inactive).

`CCn1c2ccccc2c2cc(NC(=O)COC(=O)c3ccccc3Br)ccc21`: the inhibition was 2.54% (inactive).

For the compound `COc1cc(/C=C2\CCCc3c2nc2ccccc2c3C(=O)O)cc(Cl)c1O`, the inhibition is 15.8% (inactive).

As for `O=C(COC(=O)c1cccc(Br)c1)Nc1cccc2c1C(=O)c1ccccc1C2=O`, the inhibition was -1.24% (inactive).

`O=C(OCC(=O)c1c[nH]c2ccccc12)c1cccc(O)c1`: the inhibition is -11.7% (inactive).

Consider `COc1ccccc1OCc1nc2ccccc2s1`, for which the inhibition is 21% (inactive).

With `COCCN(C(=O)COC(=O)Cc1cccc(OC)c1)c1c(N)n(Cc2ccccc2)c(=O)[nH]c1=O`, the inhibition was -1.12% (inactive).

On to `Cc1ccccc1C(=O)Nc1ccccc1Sc1ccccc1`, for which the inhibition is 25.4% (inactive).

With `Cc1noc(C)c1CSCC(=O)Nc1nc2ccc(Oc3ccccc3)cc2s1`, the inhibition is 51.3% (active).

Turning to `N#C/C(=C(/O)Cc1cccc2ccccc12)c1nc2ccccc2s1`, the inhibition is 79.1% (active).

For the compound `CS(=O)(=O)c1ccc2nnn(OCC(=O)Nc3cccc(C#N)c3)c2c1`, the inhibition is -3.98% (inactive).

Regarding `CCCOc1ccc(-c2nc(N)n[nH]2)cc1`, the inhibition is -0.246% (inactive).

In the case of `Nc1cccc2c1C(=O)N(Cc1nnc(-c3ccccc3Br)o1)C2=O`, the inhibition was -13.7% (inactive).

In the case of `CCc1nn(CCCN2CCN(c3cccc(Cl)c3)CC2)c(=O)n1CCOc1ccccc1`, the inhibition is -2.67% (inactive) and -3.29% (inactive).

For `C=C(C)COc1ccc(-c2n[nH]c(C)c2-c2ccccc2OC)c(O)c1`, the inhibition was 10.6% (inactive).

As for `CCc1noc(C)c1C(=O)Nc1nc2ccc(OC)cc2s1`, the inhibition was -6.51% (inactive).

`COc1ccc(C(=O)NCC(=O)N/N=C/c2ccc([N+](=O)[O-])s2)cc1OC`: the inhibition is -2.08% (inactive).

Take `Cc1ccc(CS(=O)(=O)c2ncc(Cl)c(C(=O)Nc3nnc(C)s3)n2)cc1`: the inhibition was 2.36% (inactive).

As for `COc1cc(NS(=O)(=O)c2ccc(NC(=S)NC(=O)c3ccc(Br)cc3)cc2)ncn1`, the inhibition is 16.4% (inactive).

On to `NCC(=O)c1cccc2ccc[n+]([O-])c12`, for which the inhibition was -3.82% (inactive).

Turning to `CCOc1cc(/C=C(\C#N)c2nc(-c3cccs3)c(NC(C)=O)s2)ccc1O`, the inhibition was 109% (active).

On to `O=C(/C=C/c1ccc([N+](=O)[O-])o1)NNC(=O)c1ccc(F)cc1`, for which the inhibition is 52.7% (active).

For the compound `N=c1ccn(CC(=O)NC(N)=O)c2ccccc12`, the inhibition was -5.02% (inactive).

Turning to `CC(=O)N/C(=N/c1nc(C)cc(C)n1)Nc1ccc(F)cc1F`, the inhibition is -6.21% (inactive).

As to `CC(C)(C)c1cc2cccnc2n1Cc1cccc(F)c1`, the inhibition was -3.63% (inactive).

As for `CO/N=C/CC(=O)c1ccc(OC)cc1`, the inhibition is -3.09% (inactive).

`Cc1nc2cc(C(F)(F)F)ccc2n1CCNc1nc(-c2cc(Cl)c(N)c(Cl)c2)cs1`: the inhibition is 34.8% (inactive).

In the case of `CCN1CC(CN(C)Cc2nc(-c3ccc(Cl)cc3)no2)CC1=O` (stereo not drawn), the inhibition is 1.31% (inactive).

As for `Cc1cccc(-n2c(SCC(N)=O)nc3c(c2=O)C2(CCCCC2)Cc2ccccc2-3)c1`, the inhibition is 13.1% (inactive).

Turning to `Oc1ccc2ccccc2c1N=Nc1nccs1`, the inhibition is 106% (active).

`Cc1nn(CCCC(=O)NCc2ccccc2Cl)c(=O)c2nccn12`: the inhibition is -6.9% (inactive).

As to `CS(=O)(=O)N1CCN(CC(=O)NC2CCCC2)CC1`, the inhibition was -2.39% (inactive).

With `Cc1noc(C)c1C(=O)N(CC(=O)NC1CCCC1)Cc1ccccc1F`, the inhibition is 2.6% (inactive).

With `c1ccc(-c2cc(N3CCCCC3)c3ccccc3n2)cc1`, the inhibition was 13.6% (inactive).

For `CN(C)/N=C/c1cc(Cl)cc([N+](=O)[O-])c1O`, the inhibition is 0.131% (inactive).

As to `Clc1ccc(-c2cc(C3CCNCC3)[nH]n2)c(Cl)c1`, the inhibition is 7.25% (inactive).

For `COC(=O)CNS(=O)(=O)c1ccc(Cc2ccc(S(=O)(=O)NCC(=O)OC)cc2)cc1`, the inhibition is 0.851% (inactive).

Regarding `FC(F)Oc1ccccc1C1CC(c2ccc(Br)s2)Nc2ncnn21` (stereo not drawn), the inhibition was 59.5% (active).

Turning to `COc1cnc(-c2ccccn2)nc1Oc1ccc(C(C)(C)C)cc1`, the inhibition is 78.3% (active).

On to `NS(=O)(=O)c1ccc(NC(=S)NC(=O)c2cccc(Br)c2)cc1`, for which the inhibition is 0.49% (inactive).

Take `CC(C)CC[n+]1ccn(C2=C([O-])c3ccccc3C(=O)/C2=N\S(=O)(=O)c2ccccc2)c1`: the inhibition was 62.6% (active).

For the compound `COc1ccccc1-c1n[nH]c2c1[C@H](C)CC[C@H]2C(C)C`, the inhibition is 91.1% (active).

For `COc1ccccc1OCCNc1cc(N2CCOCC2)ccc1[N+](=O)[O-]`, the inhibition was -5.71% (inactive).

Take `Cc1cc(C)c2nc(N(CCN(C)C)C(=O)/C=C/c3cccs3)sc2c1`: the inhibition was 3.15% (inactive).

`CSc1ccc(CNC(=O)c2ccc(NC(=O)C3=CSCCO3)cc2)cc1`: the inhibition was -10.5% (inactive).

On to `c1ccc(-c2nc(NCc3ccco3)c3ccccc3n2)cc1`, for which the inhibition was -7.68% (inactive).

As for `COc1ccc(NC(=O)CN2C(=O)CSc3ccc(S(=O)(=O)N4CCC(C)CC4)cc32)cc1`, the inhibition is 10.8% (inactive).

Turning to `O=C(Nc1ccc(F)cc1)c1ccc(S(=O)(=O)NCc2cccnc2)cc1`, the inhibition is -0.655% (inactive).

Turning to `COCC1CCCN(C(=O)c2ccc3oc(C(C)C)nc3c2)C1` (stereo not drawn), the inhibition was -3.17% (inactive).

In the case of `Cc1cc(Cl)c2oc(C(=O)N(C)C(C)c3ccccn3)c(C)c2c1` (stereo not drawn), the inhibition is 8.03% (inactive).

On to `O=C(COC(=O)c1ccccc1Br)Nc1nnc(-c2ccccc2)o1`, for which the inhibition was 72.3% (active).

`O=C(NCCN1CCOCC1)c1cc(-c2cccs2)nc2ccccc12`: the inhibition is -10.4% (inactive).

Consider `COc1cc(NC(=O)c2cccs2)ccc1NC(=O)c1ccccc1Cl`, for which the inhibition was 3.93% (inactive).

Take `Cc1ccc(C(=O)Nc2nc(N)n(-c3ccccc3)n2)cc1`: the inhibition is 5.73% (inactive).

As for `COc1cc(-c2nnc(NC(=O)C3=COCCO3)o2)cc(OC)c1OC`, the inhibition is 2.37% (inactive).

Take `O=c1[nH]c(CSc2ccccc2)nc2c1oc1ccccc12`: the inhibition was -3.16% (inactive).

Take `O=C(O)c1ccc(Cn2c(=S)[nH]c3cc(Cl)ccc3c2=O)cc1`: the inhibition is 9.12% (inactive).

For `CCc1ccc(NC(=O)CN2C(=O)COc3ccc(S(=O)(=O)N4CCCC4)cc32)cc1`, the inhibition was 2.1% (inactive).

As to `Cc1ccc(NS(=O)(=O)c2ccc(C)c(NC(=O)COc3ccc4ccccc4c3)c2)c(C)c1`, the inhibition was 29.6% (inactive).

Consider `O=C(c1cc2ccccc2o1)N1CCN(c2cccc(C(F)(F)F)c2)CC1`, for which the inhibition was 0.601% (inactive).

For `COc1ccc(OCC(=O)NCCS(=O)(=O)N2CCN(c3ccc(F)cc3)CC2)cc1`, the inhibition is -2.54% (inactive).

On to `O=C(N/N=C/c1ccc(O)cc1)/C(=C/c1ccc([N+](=O)[O-])cc1)NC(=O)c1ccccc1`, for which the inhibition is -0.983% (inactive).

Take `COc1cc(-c2cc(C(=O)OCC(=O)Nc3ccc4c(c3)OCO4)c3ccccc3n2)cc(OC)c1OC`: the inhibition is 13.9% (inactive).

Regarding `CCCOc1ccc(C2NC(=O)NC(c3ccccc3)=C2C(C)=O)cc1OCC` (stereo not drawn), the inhibition was -8.73% (inactive).

In the case of `C[C@@H]1CC[C@]2(O[C@@H](CCO)C[C@H](O)[C@H]2O)O1`, the inhibition is -1.49% (inactive).

On to `COc1cc2ccccc2cc1C(=O)Nc1nc(C)c(C(C)=O)s1`, for which the inhibition was -5.23% (inactive).

For the compound `O=c1c([N+](=O)[O-])cccn1Cc1ccc(F)cc1Cl`, the inhibition is 55.4% (active).

As to `CC1(C)C2CCC1(CS(=O)(=O)NCCc1c[nH]c3ccccc13)C(=O)C2` (stereo not drawn), the inhibition was -7.05% (inactive).

Regarding `N#CCSc1nc2ccc(N3CCOCC3)cc2c(=O)n1CCc1ccccc1`, the inhibition was 71.7% (active).

For the compound `CC(C)c1ccc(NC(=S)NNc2ccc(Cl)c(C(=O)O)c2)cc1`, the inhibition was 5.7% (inactive).

As for `COc1ccc(/C=N/NC(=O)C2CC2)c(OC)c1OC`, the inhibition was 14.5% (inactive).

As to `O=C(Cc1ccc(S(=O)(=O)N2CCOCC2)s1)N1CCN(c2ccc(C(F)(F)F)cc2[N+](=O)[O-])CC1`, the inhibition was 3.49% (inactive).

For the compound `Cn1nnc(NC(=S)NC(=O)c2ccccc2)n1`, the inhibition was -0.537% (inactive).

For the compound `COCc1ccc(C(=O)NC2CC(C)(C)Cc3c2cnn3-c2ccc(C)cc2)o1` (stereo not drawn), the inhibition was -6.03% (inactive).

For `CN(C)CCCN(C(=O)c1ccc(S(=O)(=O)N2CCCCCC2)cc1)c1nc2cc3c(cc2s1)OCCO3`, the inhibition was -2.65% (inactive).

Consider `O=C(Nc1nnc(-c2ccccc2)o1)c1cc(-c2cccs2)nc2ccccc12`, for which the inhibition was 92.3% (active).

Take `Cc1ccc(C(=O)NNC(=O)C(C)Oc2ccc3ccccc3c2)o1` (stereo not drawn): the inhibition was -4.95% (inactive).

Consider `Cc1ccc(OCCCCc2c(C)n[nH]c2C)cc1`, for which the inhibition is 87.2% (active).

`O=C(c1ccccc1)N1N=C(c2ccccc2O)CC1c1ccc(Br)cc1` (stereo not drawn): the inhibition is 18.1% (inactive).

With `COc1ccc(N2CCN(CCCNC(=O)C3CCN(S(=O)(=O)N4CCOCC4)CC3)CC2)cc1`, the inhibition is 0.276% (inactive).

With `CCOc1cc(N2CCOCC2)c(OCC)cc1NC(=O)C1=NN(c2cccc(C)c2)C(=O)CC1`, the inhibition was 54% (active).

Consider `Cc1nc2c(-c3ccccc3)c(C)[nH]n2c(=O)c1Cl`, for which the inhibition is 18.8% (inactive).

Consider `Cc1ccc(CNCc2ccc3c(c2)OCO3)c(C)c1`, for which the inhibition is 0.677% (inactive).

With `CCc1nc2ccc(C(=O)N3CCN(c4cccc(Cl)c4)CC3)cc2nc1CC`, the inhibition is 7.12% (inactive).

As to `CCOC(=O)N1CCN(c2cc(C)c([N+](=O)[O-])cc2F)CC1`, the inhibition was 15.6% (inactive).

Take `CN1CCN(C(=O)CCc2nc(-c3ccc(Cl)cc3)no2)CC1`: the inhibition was -5.8% (inactive).

For the compound `CCOC(=O)c1cnc(-c2ccccc2)nc1Oc1ccc(C)cc1`, the inhibition was 20.4% (inactive).

As for `CCCCCC(O)c1cccc(OCc2ccc3ccccc3n2)c1` (stereo not drawn), the inhibition is 15.6% (inactive).

In the case of `Cc1ccc(NC(=O)C2CC(=O)N(c3ccc4c(c3)OCCO4)C2)cc1S(=O)(=O)N1CCCCCC1` (stereo not drawn), the inhibition is -2.91% (inactive).

For the compound `C/C(=N\NC(=O)c1cccc([N+](=O)[O-])c1)c1cccnc1`, the inhibition was -2.34% (inactive).

Regarding `Cc1cccc(NC(=O)Nc2nnc(-c3ccccc3)o2)c1`, the inhibition is 15% (inactive).

As to `CCN(CC)S(=O)(=O)c1ccc(N2CCOCC2)c(NC(=O)C2CSC3(C)CCC(=O)N23)c1` (stereo not drawn), the inhibition is 52.3% (active).

As to `N=c1c2c(-c3ccccc3)c(-c3ccccc3)oc2ncn1Cc1ccco1`, the inhibition was 63.5% (active).
